The entries come from a sample that favours the strongest signals as a whole.
Key:
Assay in all cases: glycan array binding signal (z-score within array); higher = stronger binding
Settings in all cases: glycan notation: IUPAC condensed, linker removed
[1] = molecular target: Fuc(a1-2)Gal(b1-3)GlcNAc(b1-3)[Gal(b1-4)GlcNAc(b1-6)]Gal(b1-4)Glc
Summary of the method: (§1)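 The binding signal is a Z-score computed within each array. Data were drawn from 3228 arrays in the Consortium for Functional Glycomics database, restricted to those with a known protein sequence. Scores were averaged over arrays of the same protein sequence at different concentrations or buffers, and over linkers, and negative values can be taken as non-binding.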

[2] = molecular target: Fuc(a1-2)Gal(b1-4)[Fuc(a1-3)]GlcNAc
Summary of the method: as §1

[3] = molecular target: Fuc(a1-2)[Gal(a1-3)]Gal(b1-4)GlcNAc(b1-2)Man(a1-3)[Fuc(a1-2)[Gal(a1-3)]Gal(b1-4)GlcNAc(b1-2)Man(a1-6)]Man(b1-4)GlcNAc(b1-4)GlcNAc
Summary of the method: as §1

[4] = molecular target: Fuc(a1-2)[Gal(a1-3)]Gal(b1-4)GlcNAc(b1-2)Man(a1-3)[Fuc(a1-2)[Gal(a1-3)]Gal(b1-4)GlcNAc(b1-2)Man(a1-6)]Man(b1-4)GlcNAc(b1-4)[Fuc(a1-6)]GlcNAc
Summary of the method: as §1

[5] = molecular target: Fuc(a1-2)[Gal(a1-3)]Gal(b1-4)[Fuc(a1-3)]Glc
Summary of the method: as §1

[6] = molecular target: Fuc(a1-2)[GalNAc(a1-3)]Gal(b1-4)GlcNAc(b1-2)Man(a1-3)[Fuc(a1-2)[GalNAc(a1-3)]Gal(b1-4)GlcNAc(b1-2)Man(a1-6)]Man(b1-4)GlcNAc(b1-4)GlcNAc
Summary of the method: as §1

[7] = molecular target: Fuc(a1-2)[GalNAc(a1-3)]Gal(b1-4)GlcNAc(b1-3)Gal(b1-4)GlcNAc
Summary of the method: as §1

[8] = molecular target: Fuc(a1-2)[GalNAc(a1-3)]Gal(b1-4)GlcNAc(b1-3)Gal(b1-4)GlcNAc(b1-3)Gal(b1-4)GlcNAc
Summary of the method: as §1

Gal(b1-3)GlcNAc = molecular target: Gal(b1-3)GlcNAc
Summary of the method: as §1

[9] = molecular target: Gal(b1-3)GlcNAc(b1-3)Gal(b1-4)Glc
Summary of the method: as §1

[10] = molecular target: Gal(b1-3)[Neu5Ac(b2-6)]GalNAc
Summary of the method: as §1

[11] = molecular target: Gal(b1-4)GlcNAc(b1-3)Gal(b1-4)Glc
Summary of the method: as §1

[12] = molecular target: Gal(b1-4)GlcNAc(b1-3)Gal(b1-4)GlcNAc(b1-3)Gal(b1-4)GlcNAc
Summary of the method: as §1

[13] = molecular target: GalNAc(a1-3)GalNAc(a1-3)Gal(a1-4)Gal(b1-4)GlcNAc
Summary of the method: as §1

[14] = molecular target: GalNAc(b1-3)Gal(a1-6)Gal(b1-4)Glc
Summary of the method: as §1

[15] = molecular target: GlcNAc(a1-4)Gal(b1-4)GlcNAc(b1-3)Gal(b1-4)GlcNAc(b1-3)Gal(b1-4)GlcNAc
Summary of the method: as §1

[16] = molecular target: GlcNAc(a1-6)Gal(b1-4)GlcNAc
Summary of the method: as §1

GlcNAc(b1-3)Gal = molecular target: GlcNAc(b1-3)Gal
Summary of the method: as §1

Kdn(a2-3)Gal(b1-3)GlcNAc = molecular target: Kdn(a2-3)Gal(b1-3)GlcNAc
Summary of the method: as §1

Man(b1-4)GlcNAc = molecular target: Man(b1-4)GlcNAc
Summary of the method: as §1

[17] = molecular target: Neu5Ac(a2-3)Gal(b1-3)[Fuc(a1-4)]GlcNAc(b1-3)Gal(b1-3)[Fuc(a1-4)]GlcNAc
Summary of the method: as §1

Neu5Ac(a2-3)Gal(b1-4)Glc = molecular target: Neu5Ac(a2-3)Gal(b1-4)Glc
Summary of the method: as §1

[18] = molecular target: Neu5Ac(a2-3)Gal(b1-4)GlcNAc(b1-3)Gal(b1-4)GlcNAc
Summary of the method: as §1

[19] = molecular target: Neu5Ac(a2-3)Gal(b1-4)GlcNAc(b1-3)GalNAc
Summary of the method: as §1

[20] = molecular target: Neu5Ac(a2-3)[Neu5Ac(a2-6)]GalNAc
Summary of the method: as §1

Neu5Ac(a2-6)Gal(b1-4)Glc = molecular target: Neu5Ac(a2-6)Gal(b1-4)Glc
Summary of the method: as §1

[21] = molecular target: Neu5Ac(a2-6)Gal(b1-4)GlcNAc(b1-3)Gal(b1-4)GlcNAc(b1-3)Gal(b1-4)GlcNAc
Summary of the method: as §1

[22] = molecular target: Neu5Ac(a2-6)Gal(b1-4)GlcNAc(b1-3)Gal(b1-4)[Fuc(a1-3)]GlcNAc(b1-3)Gal(b1-4)[Fuc(a1-3)]GlcNAc
Summary of the method: as §1

Neu5Ac(a2-6)GalNAc = molecular target: Neu5Ac(a2-6)GalNAc
Summary of the method: as §1

[23] = molecular target: Neu5Gc(b2-6)Gal(b1-4)GlcNAc
Summary of the method: as §1

B1: Gal 3 (Canis lupus) (protein)
chain: MADSFSLNDALSGSGNPNPQGWPGPWGNQPAGAGGYPGASYPGAYPGQAPPGGYPGQAPPGGYPGQAPPGGYPGQAPPGGYPGQAPPGGYPGQAPPGTYPGPTAPAYPGPTAPGTQPGQPSGPGAYPPPGQPSAPGAYPAAGPFGIPAGPLTVPYDLPLPGGVKPRMLITILGTVRPSANRLALDFKRGNDVAFHFNPRFNEDNKRVIVCNTKLDNIWGKEERQAAFPFESGKPFKIQVLVESDHFKVAVNDAHLLQYNHRMKNLPEISKLGISGDIDLTSASYAMI
[1]
  glycan array binding signal (z-score): -0.147
[2]
  glycan array binding signal (z-score): -0.259
[3]
  glycan array binding signal (z-score): 7.41
[4]
  glycan array binding signal (z-score): 4.22
[5]
  glycan array binding signal (z-score): -0.118
[6]
  glycan array binding signal (z-score): 7.54
[7]
  glycan array binding signal (z-score): 5.05
[8]
  glycan array binding signal (z-score): 5.42
Gal(b1-3)GlcNAc
  glycan array binding signal (z-score): -0.231
[9]
  glycan array binding signal (z-score): -0.074
[10]
  glycan array binding signal (z-score): -0.259
[11]
  glycan array binding signal (z-score): 0.512
[12]
  glycan array binding signal (z-score): 5.09
[13]
  glycan array binding signal (z-score): -0.258
[14]
  glycan array binding signal (z-score): -0.254
[15]
  glycan array binding signal (z-score): 3.48
[16]
  glycan array binding signal (z-score): -0.252
GlcNAc(b1-3)Gal
  glycan array binding signal (z-score): -0.264
Kdn(a2-3)Gal(b1-3)GlcNAc
  glycan array binding signal (z-score): -0.149
Man(b1-4)GlcNAc
  glycan array binding signal (z-score): -0.261
[17]
  glycan array binding signal (z-score): -0.23
Neu5Ac(a2-3)Gal(b1-4)Glc
  glycan array binding signal (z-score): -0.247
[18]
  glycan array binding signal (z-score): 0.679
[19]
  glycan array binding signal (z-score): -0.205
[20]
  glycan array binding signal (z-score): -0.261
Neu5Ac(a2-6)Gal(b1-4)Glc
  glycan array binding signal (z-score): -0.246
[21]
  glycan array binding signal (z-score): 5.91
[22]
  glycan array binding signal (z-score): -0.23
Neu5Ac(a2-6)GalNAc
  glycan array binding signal (z-score): -0.257
[23]
  glycan array binding signal (z-score): -0.25
